# Records with an inconclusive call do not appear. A call without a number means that no potency is given here. A number with no mark means an inactive call. Calls of active or inactive are those of the source. Calls come from the whole dose curve; as a rule, active = well fitted curve in the direction sought with a large enough effect; inconclusive = small, poorly fitted or top-dose-only effect, or another doubt; inactive = no such curve, though single readings can be large; an effect the other way counts as inactive or inconclusive.
# Assays:
# [1] = test system: Zika virus NS2B-NS3 protease; experiment: Primary screen GU AMC qHTS for Zika virus inhibitors (AID 1347154); note: nearly all actives have a fitted effect of over 70% in size
# In short: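 Unlinked Zika NS2B hydrophilic domain–NS3 protease complex at 25 nM in 10 mM Tris-HCl pH 8.0, 0.01% Tween 20, with an AMC peptide substrate. Fluorescence change (340/450 nm) over 15 min at room temperature, normalized to controls, fitted to 4-parameter Hill.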
# [2] = test system: Zika virus NS2B-NS3 protease (unlinked complex); experiment: Confirmatory screen GU AMC qHTS for Zika virus inhibitors (AID 1347153); note: nearly all actives have a fitted effect of over 70% in size
# In short: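 Fluorescence change (ex 340/em 450 nm) over 15 min, ~20% substrate conversion, normalized to no-inhibitor and no-enzyme controls, then Hill-fitted. Unlinked protease at 25 nM; AMC peptide 10 µM.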
# [3] = Confirmatory screen NINDS Rhodamine qHTS for Zika virus inhibitors (AID 1347161); note: nearly all actives have a fitted effect of over 60% in size; note: potency is the fitted concentration of half-maximal effect;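 for activity change, negative = inhibition: purified Zika NS2B-NS3 protease with linked NS2B cofactor domain and Rhodamine110 peptide substrate; series mostly up to about 110 µM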
# In short: (§1)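 Kinetic fluorescence (Ex 480 nm, Em 540 nm) over 15 min with 1.5 microM Rhodamine110 peptide and 25 nM linked protease.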
# [4] = Vero cells viability qHTS for Zika virus inhibitors (AID 1347167)
# In short: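 Cells seeded at 2.5 x 10^5 cells/mL in DMEM with 4% FBS and attached overnight at 37 degrees C, then exposed to compound for 24 to 48 hours. Viability read as ATP content by CellTiter Glo luminescence.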
# [5] = HepG2 cells viability qHTS for Zika virus inhibitors (AID 1347168)
# Excerpt: Avindra Nath, Ph.D., National Institute of Neurological Disorders and Stroke (NINDS), Bethesda, MD
# Radhakrishnan Padmanabhan, Ph.D., Georgetown University (GU), Washington D.C.
# Zika Virus causes congenital defects, including microcephaly and is associated with Guillain-Barre syndrome, eningoencephalitis and myelitis in infected adult. […] Using a target-based approach, we hope to establish a screening paradigm to uncover novel, cell-active NS2B-NS3 protease (Zika Virus) specific inhibitors from NCATS' collection of small molecules using qHTS.
# Four assay panel was created to identify potential Zika Virus inhibitors. Namely, (1) GU unlinked NS2B-NS3 AMC tagged protease qHTS, (2) GU unlinked NS2B-NS3 Rhodamine tagged protease qHTS, (3) NINDS linked NS2B-NS3 AMC tagged protease qHTS, (4) NINDS linked NS2B-NS3 Rhodamine tagged protease qHTS. Identified inhibitors were screened against the Vero and HepG2 cell viability assays using CellTiter Glo to exclude cytotoxic compounds.
# Early Translation Branch (ETB)
# National Center for Advancing Translational Sciences (NCATS), Rockville, MD
# National Institute of Health (NIH), Bethesda, Maryland
# Vero and HepG2 Cell Viability Assay:
# Vero and HepG2 cell cytotoxicity were determined using a luminescent readout with CellTiter Glo reagent (Promega, Madison, WI), which is based on measuring the ATP content within cells. Briefly, 4 microL of Vero or HepG2 cells at 2.5 x 10^5 cells/mL in DMEM containing 4% FBS were dispensed into 1536-well solid bottom tissue treated white plate using a Multidrop Combi dispenser (Thermo Scientific). Plates were incubated at 37 degrees C, 95% humidity, and 5% CO2 overnight to allow for cell attachment. Compounds were dissolved in DMSO at different concentrations and transferred via pintool (Wako Automation), for a final concentration of 0.029 µM - 57 microM. Plates were again incubated for 24 to 48 hours, followed by a 2 microL addition of CellTiter Glo. Finally, plates were incubated for 30 minutes at 37 degrees C and 5% CO2 before being read on a ViewLux (Perkin Elmer) for luminescence.
# [6] = Tertiary RLuc qRT-PCR qHTS assay for Zika virus inhibitors (AID 1347169); note: top concentration of the series differs between compounds; nearly all actives have a fitted effect of over 55% in size
# In short: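 Orthogonal cell-based readout: luminescence measured 1-1.5 hrs after adding live-cell Renilla substrate to Vero cells that had been infected with ZIKV-RLuc (MOI 1-2) post-compound, incubated 48-72 hrs at 37 degrees C.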
# [7] = target: Lysine-specific demethylase 5B (Homo sapiens) (UniProt Q9UGL1); experiment: Optimization screen for KDM5B Histone Demethylases FDH coupled qHTS against the LOPAC library (AID 1347166)
# Chain of Lysine-specific demethylase 5B (Homo sapiens) (Q9UGL1 whole entry, looked up): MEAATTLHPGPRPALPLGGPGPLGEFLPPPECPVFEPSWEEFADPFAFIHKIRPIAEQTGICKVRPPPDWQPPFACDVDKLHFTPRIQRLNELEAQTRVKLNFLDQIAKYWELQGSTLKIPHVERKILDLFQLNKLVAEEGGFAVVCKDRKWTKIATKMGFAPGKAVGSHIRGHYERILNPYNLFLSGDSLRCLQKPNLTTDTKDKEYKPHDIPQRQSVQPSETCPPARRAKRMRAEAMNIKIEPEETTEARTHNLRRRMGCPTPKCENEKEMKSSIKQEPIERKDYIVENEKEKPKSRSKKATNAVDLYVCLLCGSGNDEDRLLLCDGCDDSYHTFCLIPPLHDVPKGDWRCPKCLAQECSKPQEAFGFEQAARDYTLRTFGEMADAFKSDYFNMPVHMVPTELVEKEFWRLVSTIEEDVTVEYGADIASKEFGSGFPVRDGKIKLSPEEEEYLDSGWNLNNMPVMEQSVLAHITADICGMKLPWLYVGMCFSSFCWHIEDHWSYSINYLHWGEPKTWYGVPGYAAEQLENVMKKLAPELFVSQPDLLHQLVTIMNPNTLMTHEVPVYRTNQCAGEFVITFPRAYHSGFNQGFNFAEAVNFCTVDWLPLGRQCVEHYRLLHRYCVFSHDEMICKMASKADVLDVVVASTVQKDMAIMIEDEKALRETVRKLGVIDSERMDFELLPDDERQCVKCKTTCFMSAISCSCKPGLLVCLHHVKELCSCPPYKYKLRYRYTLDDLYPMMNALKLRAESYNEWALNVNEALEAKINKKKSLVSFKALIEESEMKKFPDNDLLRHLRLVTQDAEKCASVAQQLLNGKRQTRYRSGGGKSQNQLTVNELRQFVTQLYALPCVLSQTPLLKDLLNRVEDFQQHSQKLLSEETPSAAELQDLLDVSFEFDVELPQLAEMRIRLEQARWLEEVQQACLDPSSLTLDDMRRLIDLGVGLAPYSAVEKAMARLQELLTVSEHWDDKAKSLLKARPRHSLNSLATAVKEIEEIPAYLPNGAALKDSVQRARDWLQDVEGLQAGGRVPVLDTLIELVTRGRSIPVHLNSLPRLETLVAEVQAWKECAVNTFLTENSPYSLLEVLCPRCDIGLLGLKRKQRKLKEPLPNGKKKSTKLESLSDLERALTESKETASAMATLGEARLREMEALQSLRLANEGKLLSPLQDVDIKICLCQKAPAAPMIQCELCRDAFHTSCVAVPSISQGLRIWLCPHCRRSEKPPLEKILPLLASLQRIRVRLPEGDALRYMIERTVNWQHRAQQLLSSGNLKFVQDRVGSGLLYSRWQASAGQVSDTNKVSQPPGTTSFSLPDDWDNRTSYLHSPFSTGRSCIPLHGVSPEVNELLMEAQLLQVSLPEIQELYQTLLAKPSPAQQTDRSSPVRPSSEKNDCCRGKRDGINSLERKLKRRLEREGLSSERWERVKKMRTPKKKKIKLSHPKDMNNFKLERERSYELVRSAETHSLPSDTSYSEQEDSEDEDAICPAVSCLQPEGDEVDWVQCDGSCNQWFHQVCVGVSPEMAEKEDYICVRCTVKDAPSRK
# In short: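 KDM5BDeltaAP (200nM final) preincubated 10 min with compound, then 12.5uM H3K4Me3, 25uM a-ketoglutarate, ascorbate, Fe(II), NAD+ and FDH added; 50mM HEPES pH 7.5, 0.01% Tween-20. NADH fluorescence (340/450 nm) change over 30 min, room temperature.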
# [8] = test system: Zika virus NS2B-NS3 protease (unlinked complex); experiment: Primary screen GU Rhodamine qHTS for Zika virus inhibitors: Unlinked NS2B-NS3 protease assay (AID 1347159); note: nearly all actives have a fitted effect of over 60% in size
# In short: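 A qHTS format was used, with compound concentrations ranging up to 114 microM. Each compound was preincubated with 25 nM NS2B-NS3 protease, and the substrate was then added at 1.5 microM. Curves were fitted with a 4-parameter Hill model.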
# [9] = test system: Zika virus NS2B-NS3 protease (linked construct); experiment: Primary screen NINDS Rhodamine qHTS for Zika virus inhibitors (AID 1347160); conditions: outcome: dose series up to 57.1 µM; note: nearly all actives have a fitted effect of over 55% in size
# In short: as §1
# [10] = test system: Zika virus NS2B-NS3 protease (linked construct); experiment: 384 well plate NINDS Rhodamine confirmatory qHTS for Zika virus inhibitors (AID 1347164); conditions: rhodamine-110 peptide substrate fluorescence;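 note: fluorescence from protease cleavage of Ac-LKRR-rhodamine 110 substrate; potency is the fitted concentration of half-maximal effect; nearly all actives have a fitted effect of over 65% in size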
# In short: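 Fluorescence at 485/538 nm was measured 25 minutes after adding 10 microM Ac-LKRR-Rd substrate, in the dark at room temperature. The protease (5, 30 or 60 nM final) had been preincubated ~15 minutes with compound; aprotinin as control.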
smiles,measurement,setting,value
O=C(O)CN(CCOCCOCCN(CC(=O)O)CC(=O)O)CC(=O)O,"activity change, negative = inhibition",[1],-0.967% [at 0.59 µM]
CCn1cc(C(=O)O)c(=O)c2cc3c(cc21)OCO3,outcome,[1],inactive
CN(C)C/C=C(/c1ccc(Br)cc1)c1cccnc1,outcome,[1],inactive
CNCCC(Oc1ccccc1OC)c1ccccc1 (configuration not stated),outcome,[1],inactive
CCN1CCc2nc(N)oc2CC1,outcome,[2],inactive
same,outcome,[1],inactive
same,Potency,[3],inactive
same,outcome,[4],inactive
same,outcome,[5],inactive
same,outcome,[6],inactive
C[n+]1cc2c3c(ccc2c2ccc4cc5c(cc4c21)OCO5)OCO3,outcome,[1],inactive
C#CCN(C)CCCOc1ccc(Cl)cc1Cl,outcome,[1],inactive
CCCCNc1ccc(C(=O)OCCN(C)C)cc1,outcome,[1],inactive
Fc1ccc(C(c2ccc(F)cc2)N2CCN(C/C=C/c3ccccc3)CC2)cc1,outcome,[1],inactive
CCCC(C(=O)OCCN(CC)CC)(c1ccccc1)c1ccccc1,outcome,[1],inactive
CCN1CCC[C@H]1CNC(=O)c1c(O)c(Cl)cc(Cl)c1OC,outcome,[1],inactive
CCCN(CCC)C(=O)C(CCC(=O)O)NC(=O)c1ccccc1 (configuration not stated),outcome,[1],inactive
CCCCOCCOCCOCc1cc2c(cc1CCC)OCO2,outcome,[1],inactive
O=C(CCNNC(=O)c1ccncc1)NCc1ccccc1,outcome,[1],inactive
C(=C\c1ccccc1)/CN1CCN(C(c2ccccc2)c2ccccc2)CC1,outcome,[1],inactive
COc1cc2c(cc1OC)-c1cc(=Nc3c(C)cc(C)cc3C)n(C)c(=O)n1CC2,outcome,[1],inactive
CCOC(=O)C1=C(C)NC(C)=C(C(=O)OC)C1c1cccc([N+](=O)[O-])c1 (configuration not stated),outcome,[1],inactive
CN(C)CCOC(=O)COc1ccc(Cl)cc1,outcome,[1],inactive
CCOC(=O)c1cnc2c(cnn2CC)c1NN=C(C)C,outcome,[2],inactive
same,outcome,[1],inactive
same,Potency,[3],inactive
same,Potency,[7],inactive
same,outcome,[4],inactive
same,outcome,[5],inactive
CC(=O)OC(C)C[N+](C)(C)C (configuration not stated),outcome,[1],inactive
Nc1ncn([C@@H]2O[C@H](CO)[C@@H](O)[C@H]2O)c(=O)n1,outcome,[1],inactive
Cc1ccc(=O)n(-c2ccccc2)c1,outcome,[1],inactive
C[C@]12CCC(=O)C=C1CC[C@@H]1[C@@H]2C(=O)C[C@@]2(C)[C@H]1CC[C@]2(O)C(=O)CO,outcome,[1],inactive
Cc1cc(C)c(/C=C2\C(=O)Nc3ccccc32)[nH]1,outcome,[1],inactive
CC(=O)Nc1nnc(S(N)(=O)=O)s1,outcome,[1],inactive
COC(=O)[C@H]1[C@H]2C[C@@H]3c4[nH]c5cc(OC)ccc5c4CCN3C[C@H]2C[C@@H](OC(=O)c2cc(OC)c(OC)c(OC)c2)[C@@H]1OC,outcome,[2],inactive
same,outcome,[1],inactive
same,outcome,[8],inactive
same,outcome,[9],inactive
same,Potency,[3],inactive
same,outcome,[4],inactive
same,outcome,[5],inactive
Cc1nc2sccn2c(=O)c1CCN1CCC(=C(c2ccc(F)cc2)c2ccc(F)cc2)CC1,outcome,[2],inactive
same,Potency,[3],inactive
same,outcome,[4],inactive
same,outcome,[5],inactive
CCN(CC)CCNC(=O)c1cc(S(C)(=O)=O)ccc1OC,outcome,[1],inactive
Cc1ccc(Cl)c(Nc2ccccc2C(=O)O)c1Cl,outcome,[1],inactive
FC(F)(F)c1ccccc1-n1ccnc1,outcome,[1],inactive
O=C(O)CCCCCCCC(=O)O,outcome,[1],inactive
same,Potency,[7],inactive
CCCN1C[C@H](CSC)C[C@@H]2c3cccc4[nH]cc(c34)C[C@H]21,outcome,[1],inactive
same,outcome,[9],inactive
same,Potency,[7],inactive
Cc1scc2c1N(C(=O)CN1CCN(C)CC1)c1ccccc1NC2=O,outcome,[1],inactive
same,Potency,[7],inactive
CCCNC(C)C(=O)Nc1ccccc1C (configuration not stated),outcome,[1],inactive
same,Potency,[7],inactive
CCN(CC)CCCN(c1ccccc1)C1Cc2ccccc2C1,outcome,[1],inactive
CC1=NS(=O)(=O)c2cc(Cl)ccc2N1,outcome,[1],inactive
same,Potency,[7],inactive
CNCCCN1c2ccccc2CCc2ccccc21,outcome,[1],inactive
same,Potency,[7],inactive
CC(C)NCC(O)c1cc(O)cc(O)c1 (configuration not stated),outcome,[1],inactive
same,Potency,[7],inactive
CCn1nc(C(=O)O)c(=O)c2cc3c(cc21)OCO3,outcome,[1],inactive
same,Potency,[7],inactive
NC(Cc1ccc(Cl)cc1)C(=O)O (configuration not stated),"activity change, negative = inhibition",[1],-1.34% [at 0.59 µM]
same,Potency,[7],inactive
C[C@]12CCC(=O)C=C1CC[C@@H]1[C@@H]2CC[C@@]2(C)[C@H]1CC[C@]2(O)C(=O)CO,outcome,[1],inactive
same,Potency,[7],inactive
CN(C)[C@@H]1C(=O)C(C(N)=O)=C(O)[C@@]2(O)C(=O)C3=C(O)c4c(O)ccc(Cl)c4[C@@H](O)[C@H]3C[C@@H]12,outcome,[1],inactive
same,Potency,[3],12.4 µM (active)
same,Potency,[10],25.1 µM (active)
CN1CCN(C2=Nc3ccccc3Oc3ccc(Cl)cc32)CC1,outcome,[1],inactive
same,Potency,[7],inactive
C[N+](C)(C)CCCCCCCCCC[N+](C)(C)C,outcome,[1],inactive
same,Potency,[7],inactive
CC1=C(C)C(=O)C(CCCCC#CCCCC#CCO)=C(C)C1=O,outcome,[1],inactive
C=CCc1ccccc1OCC(O)CNC(C)C (configuration not stated),outcome,[1],inactive
CCCCNc1c(C(=O)OCC)c(C)nc2c1cnn2CC,outcome,[1],inactive
same,Potency,[7],inactive

# Reference: PubChem BioAssay (NCATS)
